Data as given in the supplement of paper PMC11732987, “Enantioselective OTUD7B fragment discovery through chemoproteomics screening and high-throughput optimisation” (Communications Chemistry, 2025).

Experiments:
Assay in all cases: log2 ratio of Biotin-Ahx-Ub-VS probe labelling (fragment/DMSO); higher = less target engagement (more negative = stronger competition), active = hit call of the paper (q ≤ 0.05, log2 ratio ≤ -1)
Settings in all cases: compound concentration: 200 uM; treatment time: 3 h
[1] = biological target: T1, OTUD6B (UniProt Q8N6M0)
T1 sequence (whole entry): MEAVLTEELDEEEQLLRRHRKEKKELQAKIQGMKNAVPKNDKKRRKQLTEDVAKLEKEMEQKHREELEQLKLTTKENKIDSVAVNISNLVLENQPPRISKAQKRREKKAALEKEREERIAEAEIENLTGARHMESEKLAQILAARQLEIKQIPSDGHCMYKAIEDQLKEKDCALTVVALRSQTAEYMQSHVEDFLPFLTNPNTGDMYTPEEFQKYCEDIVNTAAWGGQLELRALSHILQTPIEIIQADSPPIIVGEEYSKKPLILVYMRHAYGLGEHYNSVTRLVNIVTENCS
Summary of the method: (§1)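 HEK293T lysate (495 µg per sample, in Tris/CHAPS/IGEPAL buffer with protease inhibitors) was treated in triplicate with fragment at 200 µM or with DMSO for 3 h. It was then treated with Biotin-Ahx-Ub-VS (0.5 µM final) for 1 h. Labelled DUBs were NeutrAvidin-enriched, digested with LysC and trypsin, and run by diaPASEF LC-MS/MS. Spectronaut label-free quantities were global-median-normalised. Values are average log2 ratios fragment/DMSO by unpaired t-test, using proteins with ≥2 unique peptides.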

[2] = biological target: T2, OTUD7B (UniProt Q6GQQ9)
T2 sequence (whole entry): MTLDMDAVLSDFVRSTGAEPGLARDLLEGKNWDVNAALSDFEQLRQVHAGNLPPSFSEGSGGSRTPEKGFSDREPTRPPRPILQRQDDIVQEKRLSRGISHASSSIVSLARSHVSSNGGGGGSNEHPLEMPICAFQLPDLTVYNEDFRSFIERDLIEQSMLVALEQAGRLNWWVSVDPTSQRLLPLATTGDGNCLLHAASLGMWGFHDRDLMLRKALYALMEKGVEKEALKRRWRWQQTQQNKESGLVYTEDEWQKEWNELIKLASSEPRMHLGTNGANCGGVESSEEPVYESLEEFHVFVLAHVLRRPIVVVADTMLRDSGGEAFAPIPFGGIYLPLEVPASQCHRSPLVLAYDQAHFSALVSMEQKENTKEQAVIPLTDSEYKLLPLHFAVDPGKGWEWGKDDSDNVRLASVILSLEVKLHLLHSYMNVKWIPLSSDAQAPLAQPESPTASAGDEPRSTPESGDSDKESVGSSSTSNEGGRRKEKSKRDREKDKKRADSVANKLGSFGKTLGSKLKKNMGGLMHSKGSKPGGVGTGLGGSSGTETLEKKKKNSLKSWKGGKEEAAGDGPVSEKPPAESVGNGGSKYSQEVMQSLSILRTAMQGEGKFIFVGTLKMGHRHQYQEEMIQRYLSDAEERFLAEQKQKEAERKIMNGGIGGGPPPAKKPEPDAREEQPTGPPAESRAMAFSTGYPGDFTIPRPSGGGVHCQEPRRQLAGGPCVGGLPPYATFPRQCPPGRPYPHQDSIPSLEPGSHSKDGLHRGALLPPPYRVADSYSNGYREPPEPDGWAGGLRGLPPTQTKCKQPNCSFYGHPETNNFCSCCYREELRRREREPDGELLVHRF
Summary of the method: as §1

[3] = biological target: PRPF8 (UniProt Q6P2Q9)
Summary of the method: as §1

[4] = biological target: T3, PSMD7 (UniProt P51665)
T3 sequence (whole entry): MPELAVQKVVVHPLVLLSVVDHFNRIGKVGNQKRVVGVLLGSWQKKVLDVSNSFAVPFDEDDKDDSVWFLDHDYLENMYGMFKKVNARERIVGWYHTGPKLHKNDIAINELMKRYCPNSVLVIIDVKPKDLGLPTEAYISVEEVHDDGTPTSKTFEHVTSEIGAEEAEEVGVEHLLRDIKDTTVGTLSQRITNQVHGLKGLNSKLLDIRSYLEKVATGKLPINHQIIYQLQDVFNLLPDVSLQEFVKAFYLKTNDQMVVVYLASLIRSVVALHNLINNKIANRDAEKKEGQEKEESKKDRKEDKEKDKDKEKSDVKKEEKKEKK
Summary of the method: as §1

[5] = biological target: UCHL1 (UniProt P09936)
Sequence of UCHL1 (P09936 whole entry, looked up): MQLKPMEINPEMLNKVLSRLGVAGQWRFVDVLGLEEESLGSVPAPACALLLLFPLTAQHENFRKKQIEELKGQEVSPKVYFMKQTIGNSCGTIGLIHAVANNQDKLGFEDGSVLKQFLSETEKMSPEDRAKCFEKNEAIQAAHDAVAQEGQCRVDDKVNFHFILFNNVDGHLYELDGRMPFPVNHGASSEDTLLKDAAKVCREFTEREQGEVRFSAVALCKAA
Summary of the method: as §1

[6] = biological target: T4, UCHL3 (UniProt P15374)
T4 sequence (whole entry): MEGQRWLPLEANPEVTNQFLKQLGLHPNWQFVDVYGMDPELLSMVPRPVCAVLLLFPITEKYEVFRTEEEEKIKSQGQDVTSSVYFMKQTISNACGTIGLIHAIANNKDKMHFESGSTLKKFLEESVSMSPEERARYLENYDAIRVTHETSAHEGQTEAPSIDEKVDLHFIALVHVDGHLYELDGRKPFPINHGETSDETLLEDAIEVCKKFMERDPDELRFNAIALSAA
Summary of the method: as §1

[7] = biological target: T5, UCHL5 (UniProt Q9Y5K5)
T5 sequence (whole entry): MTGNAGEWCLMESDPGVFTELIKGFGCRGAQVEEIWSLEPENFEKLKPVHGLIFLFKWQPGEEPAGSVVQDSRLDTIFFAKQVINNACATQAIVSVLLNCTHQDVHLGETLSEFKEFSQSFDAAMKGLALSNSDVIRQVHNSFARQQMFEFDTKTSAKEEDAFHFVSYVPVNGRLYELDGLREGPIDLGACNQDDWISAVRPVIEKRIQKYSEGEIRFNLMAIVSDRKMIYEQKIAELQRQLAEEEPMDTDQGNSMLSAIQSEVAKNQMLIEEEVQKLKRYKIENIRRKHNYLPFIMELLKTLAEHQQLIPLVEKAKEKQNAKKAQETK
Summary of the method: as §1

[8] = biological target: USP10 (UniProt Q14694)
Sequence of USP10 (Q14694 whole entry): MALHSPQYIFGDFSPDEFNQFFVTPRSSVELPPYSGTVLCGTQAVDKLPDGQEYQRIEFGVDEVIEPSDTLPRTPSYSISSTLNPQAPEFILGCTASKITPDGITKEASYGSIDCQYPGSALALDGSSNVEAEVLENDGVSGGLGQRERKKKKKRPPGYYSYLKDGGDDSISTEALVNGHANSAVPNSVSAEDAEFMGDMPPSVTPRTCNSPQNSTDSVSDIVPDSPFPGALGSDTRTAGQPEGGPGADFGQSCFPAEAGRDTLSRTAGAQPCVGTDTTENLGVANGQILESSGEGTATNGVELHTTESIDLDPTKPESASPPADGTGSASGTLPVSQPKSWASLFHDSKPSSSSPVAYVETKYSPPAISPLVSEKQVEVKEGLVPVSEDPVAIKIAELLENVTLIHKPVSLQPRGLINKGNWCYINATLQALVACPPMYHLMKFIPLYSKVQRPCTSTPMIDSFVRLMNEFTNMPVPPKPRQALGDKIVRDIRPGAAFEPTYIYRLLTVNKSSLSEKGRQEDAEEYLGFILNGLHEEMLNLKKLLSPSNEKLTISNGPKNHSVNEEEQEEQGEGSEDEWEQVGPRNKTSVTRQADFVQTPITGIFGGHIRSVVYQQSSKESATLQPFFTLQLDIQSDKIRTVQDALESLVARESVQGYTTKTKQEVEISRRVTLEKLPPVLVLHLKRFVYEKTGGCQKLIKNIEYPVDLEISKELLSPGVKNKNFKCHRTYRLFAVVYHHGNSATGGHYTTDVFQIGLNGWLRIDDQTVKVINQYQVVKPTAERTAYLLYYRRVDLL
Summary of the method: as §1

[9] = biological target: T6, USP15 (UniProt Q9Y4E8)
T6 sequence (whole entry): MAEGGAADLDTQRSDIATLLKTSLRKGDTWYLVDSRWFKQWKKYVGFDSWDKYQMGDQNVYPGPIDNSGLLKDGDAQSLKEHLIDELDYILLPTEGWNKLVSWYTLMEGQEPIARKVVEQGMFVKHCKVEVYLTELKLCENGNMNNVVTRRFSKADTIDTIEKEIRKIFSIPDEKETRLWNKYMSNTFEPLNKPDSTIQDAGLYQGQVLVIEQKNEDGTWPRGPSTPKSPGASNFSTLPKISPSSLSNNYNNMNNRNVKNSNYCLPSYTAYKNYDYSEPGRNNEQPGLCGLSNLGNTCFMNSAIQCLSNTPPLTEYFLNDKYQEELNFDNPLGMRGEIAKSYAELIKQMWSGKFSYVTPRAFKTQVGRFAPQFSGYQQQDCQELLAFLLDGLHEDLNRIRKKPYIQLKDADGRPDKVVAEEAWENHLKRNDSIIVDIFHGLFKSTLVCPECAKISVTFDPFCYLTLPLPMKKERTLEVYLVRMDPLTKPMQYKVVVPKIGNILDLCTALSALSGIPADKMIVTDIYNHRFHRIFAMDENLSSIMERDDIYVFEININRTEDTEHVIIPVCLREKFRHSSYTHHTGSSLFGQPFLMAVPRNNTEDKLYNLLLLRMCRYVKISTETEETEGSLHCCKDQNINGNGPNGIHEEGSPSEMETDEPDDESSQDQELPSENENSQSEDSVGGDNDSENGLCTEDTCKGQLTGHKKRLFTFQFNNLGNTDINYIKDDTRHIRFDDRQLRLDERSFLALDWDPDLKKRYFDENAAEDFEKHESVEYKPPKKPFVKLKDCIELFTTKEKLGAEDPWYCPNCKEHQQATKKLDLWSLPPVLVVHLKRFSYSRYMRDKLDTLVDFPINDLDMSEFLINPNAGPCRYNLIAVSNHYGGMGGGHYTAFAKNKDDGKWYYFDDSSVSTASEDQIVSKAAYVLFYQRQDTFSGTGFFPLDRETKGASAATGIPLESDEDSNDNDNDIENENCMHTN
Summary of the method: as §1

[10] = biological target: USP16 (UniProt Q9Y5T5)
Sequence of USP16 (Q9Y5T5 whole entry, looked up): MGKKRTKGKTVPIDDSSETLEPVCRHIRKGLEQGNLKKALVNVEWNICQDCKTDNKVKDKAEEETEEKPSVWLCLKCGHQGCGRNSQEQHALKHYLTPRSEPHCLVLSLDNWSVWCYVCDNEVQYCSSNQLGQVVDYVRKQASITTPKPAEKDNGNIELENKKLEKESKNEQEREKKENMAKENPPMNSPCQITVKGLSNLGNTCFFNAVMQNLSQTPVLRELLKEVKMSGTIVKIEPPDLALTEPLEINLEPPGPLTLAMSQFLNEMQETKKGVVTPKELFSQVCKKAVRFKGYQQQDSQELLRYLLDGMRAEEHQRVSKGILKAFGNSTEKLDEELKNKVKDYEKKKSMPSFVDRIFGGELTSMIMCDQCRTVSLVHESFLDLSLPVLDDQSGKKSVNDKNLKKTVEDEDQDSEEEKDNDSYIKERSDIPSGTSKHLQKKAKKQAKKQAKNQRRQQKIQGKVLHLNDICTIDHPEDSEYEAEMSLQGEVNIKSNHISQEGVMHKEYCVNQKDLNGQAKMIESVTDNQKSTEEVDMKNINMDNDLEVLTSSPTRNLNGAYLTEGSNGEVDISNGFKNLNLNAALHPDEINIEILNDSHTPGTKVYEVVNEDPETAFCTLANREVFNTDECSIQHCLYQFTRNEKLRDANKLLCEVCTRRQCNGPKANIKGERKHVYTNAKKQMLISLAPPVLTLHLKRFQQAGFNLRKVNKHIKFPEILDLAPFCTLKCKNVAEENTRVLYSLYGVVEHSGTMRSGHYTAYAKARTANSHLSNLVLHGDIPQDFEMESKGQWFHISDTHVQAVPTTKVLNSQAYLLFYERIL
Summary of the method: as §1

Measured: log2 ratio of Biotin-Ahx-Ub-VS probe labelling

Cc1cccc(N2CCC(NC(=O)CCl)C2=O)c1 (stereo not given)
active: [2] -1.61 | [5] -1.87
inactive: [1] -0.339 | [3] -0.232 | [4] -0.248 | [6] 0.0361 | [7] -0.503 | [8] -0.133 | [9] -0.299 | [10] -0.021
